# Hits are enriched below; roughly 9% of the tested compounds scored in any of these assays.
# IMPase inh: membrane-permeable compound that blocks inositol monophosphatase; inhibition (IP1 accumulation), % at 46.1 µM; CHO-M1 cells, IP1 accumulation, HTRF TR-FRET ratio; 120,000 tested, under 10 active; P97697; active = well fitted curve in the direction sought with a large enough effect in the signal ratio, not every such curve was filed as active; inconclusive = small, poorly fitted or top-dose-only effect, or a change in a side signal; inactive = no such curve, though single readings can be large or run the other way; the % refers to the signal ratio;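 note: cells stimulated with carbachol in lithium chloride buffer; higher means more IMPase inhibition seen as more IP1 and lower FRET ratio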
# Target sequence (P97697 whole entry, looked up): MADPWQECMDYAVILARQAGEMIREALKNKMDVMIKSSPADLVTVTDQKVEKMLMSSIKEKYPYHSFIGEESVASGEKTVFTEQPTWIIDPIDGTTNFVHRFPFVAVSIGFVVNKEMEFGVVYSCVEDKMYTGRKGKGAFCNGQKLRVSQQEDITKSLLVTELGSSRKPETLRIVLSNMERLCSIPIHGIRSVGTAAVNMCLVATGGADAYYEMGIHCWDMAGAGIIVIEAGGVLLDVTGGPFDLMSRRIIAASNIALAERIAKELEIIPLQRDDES
#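 Seeded CHO-M1 cells were dosed with compound at up to 46 uM, stimulated with carbachol for 30 min, then lysed in IP-One detection reagents. Higher IP1 lowers the TR-FRET signal.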
# HPGD inh: inhibitors of human 15-hydroxyprostaglandin dehydrogenase (HPGD) | P15428 | purified HPGD, NADH fluorescence kinetic, PGE2 substrate | Potency, µM, usual class: inhibitors | hit rate 4.3% among 150,000
# Target sequence (P15428 whole entry, looked up): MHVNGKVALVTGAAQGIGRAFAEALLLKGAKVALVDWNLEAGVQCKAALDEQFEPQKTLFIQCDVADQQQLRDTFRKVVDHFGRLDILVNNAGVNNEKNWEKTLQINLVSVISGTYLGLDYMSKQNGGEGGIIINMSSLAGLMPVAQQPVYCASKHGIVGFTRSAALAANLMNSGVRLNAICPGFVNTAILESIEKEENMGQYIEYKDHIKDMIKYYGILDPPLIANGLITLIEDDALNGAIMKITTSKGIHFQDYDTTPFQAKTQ
#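 20 nM HPGD preincubated 15 min at room temperature with compound in 50 mM Tris-HCl pH 8, 0.01% Tween 20. Started with 1 mM NAD+ and 30 uM prostaglandin E2; NADH fluorescence (360/450 nm) read 5 times over 30-s intervals, last minus first.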
# ALDH1A1 inh: inhibitors of human aldehyde dehydrogenase 1A1; Purified ALDH1A1, NADH fluorescence, propionaldehyde substrate; Potency, µM (series often up to 75.3 µM), actives largely listed as inhibitors; hit rate 7.3% among 220,000; AID 1030
# Numbers stand for hits; - = inactive; ? = inconclusive; . = no result shown; ! = not confirmed by another sample; [ ] = dose if it differs, or a comment. Unless noted, calls come from the whole dose curve; as a rule, active = well fitted inhibition curve with a large enough effect (not every such curve was filed as active); inconclusive = small, poorly fitted or top-dose-only effect, or another doubt; inactive = no such curve, though single readings can be large or run the other way.
SMILES,IMPase inh,HPGD inh,ALDH1A1 inh
Cc1ccc(-n2nc3ccc(NC(=O)/C=C/c4ccco4)cc3n2)cc1,.,-,-
CSCSC1=C(C#N)C(c2ccccc2Cl)C(C(C)=O)=C(C)N1 (centres undefined),-,?,25µM
O=C(C1CCCCC1)N1CCCC(c2nc3c(nnn3Cc3ccccc3)c(=O)[nH]2)C1 (centres undefined),-,14.1µM,15.8µM
COc1ccc(Br)cc1C(=O)NC(=S)Nc1ccc(Cl)c(C(=O)O)c1,.,.,18µM
Cc1cc(C(=O)O)ccc1N/C=C1\CCCC(C)C1=O (centres undefined),-,-,-
COC(=O)c1ccc(Oc2c(C)oc3cc(OCc4cnn(-c5ccccc5)c4)ccc3c2=O)cc1,-,-,-
CCC1CCCCN1C(=S)Nc1cccc(S(=O)(=O)N(C)C)c1 (centres undefined),.,.,-
Cn1cc(C(=O)NCc2cccs2)c(=O)c2cc(S(=O)(=O)N3CCCC3)ccc21,.,-,4.5µM
CCOC(=O)C1CCN(C(=O)COc2ccc(Br)cc2C)CC1,.,.,-
Cc1cc(C)c(C#N)c(SCC(=O)c2cccs2)n1,-,16µM,?
COc1ccc(OC)c(NC(=O)CC2C(=O)NCCN2C(=O)Nc2cccc(Cl)c2)c1 (centres undefined),-,-,-
CCOC(=O)c1sc2nc(CSc3ccccc3)nc(N3CCCN(C)CC3)c2c1C,.,.,28.2µM
COC(=O)[C@@]1(Cc2ccc(F)cc2)[C@H]2c3cc(C(=O)N(C)C)n(Cc4ccccc4)c3C[C@H]2CN1C(=O)c1ccccc1,.,-,-
COc1cc(OC)cc(C(=O)NNC(=O)c2ccccn2)c1,-,-,-
CCN(C(=O)CSc1nnnn1C)c1c(N)n(Cc2ccccc2)c(=O)[nH]c1=O,.,.,-
Cc1cccc(NC(=O)Cn2cnc3c(oc4ccccc43)c2=O)c1,.,.,-
CSCCC(NC(=O)c1cccc([N+](=O)[O-])c1)C(=O)O (centres undefined),.,-,-
O=C1C2CCCN2c2ccc(S(=O)(=O)N3CCOCC3)cc2N1Cc1cccc(C(F)(F)F)c1 (centres undefined),-,-,?
COc1cccc(NC(=S)N(CCCN2CCC(C)CC2)Cc2cccs2)c1,.,.,-
COC(=O)c1ccccc1NC(=O)NCc1ccco1,-,-,-
O=C(CCc1ccc(O)cc1)c1c(O)cc(O)cc1O,-,35µM,-
c1cncc(-c2cc(NCc3cccs3)ncn2)c1,.,.,-
COc1cc(/C=C/C(=O)/C=C(O)/C=C/c2ccc(O)c(OC)c2)ccc1O,.,22µM!,-
COCCCNCCOCCOc1ccccc1-c1ccccc1,.,-,-
CC(C)C(=O)Nc1sc2c(c1C#N)CCCCC2,-,-,-
SMILES,IMPase inh,HPGD inh,ALDH1A1 inh
O=C(CSc1nnnn1-c1ccc(O)cc1)Nc1cccc(S(=O)(=O)N2CCCC2)c1,-,-,-
COc1ccc(-c2nnc3ccc(SCC(=O)N4CCOCC4)nn23)cc1,-,-,-
O=C1C=C(c2ccccc2)OC(=O)C1C(=O)c1ccccc1 (centres undefined),-,-,?
CC1CCCCN1C(=O)C12CCC(C)(/C(=N/O)C1)C2(C)C (centres undefined),-,-,-
COc1ccc(CCNC(=O)c2c(-c3ccccc3)noc2C)cc1OC,-,-,-
Cc1ccc(S(=O)(=O)N2C(=O)CCC2C(=O)Nn2cnnc2)cc1 (centres undefined),-,-,-
Cc1ccc(C)c(Cn2nnc3c(=O)[nH]c(C4CCCN(C(=O)C5CCCCC5)C4)nc32)c1 (centres undefined),-,6.31µM,12.6µM
CCOC(=O)COc1cc([N+](=O)[O-])cc2cccnc12,.,.,-
CCN(CC)S(=O)(=O)c1ccc(/C=C/C(=O)OCC(=O)N(C(C)C)C(C)C)cc1,.,.,-
Cc1ccc(OCC(=O)Nc2ccc(F)cc2)cc1C,-,?,-
O=C(CSC1=NCCS1)N1CCCCCC1,-,28µM,-
Cc1c(Cl)cccc1NC(=O)CSc1nc2c(c(=O)[nH]1)CCCC2,.,-,-
COC(=O)c1ccccc1NC(=O)/C=C/c1ccco1,-,-,25.1µM
Cc1cccc(C)c1NC(=O)CCCCCC1NC(=O)NC1C (centres undefined),.,.,-
Nc1c(C(=O)c2ccccc2)sc2snc(SCC(=O)c3ccccc3)c12,-,-,10µM
CC(C)(C)c1ccc2c(c1)N(CC(=O)O)C(=O)CO2,-,-,3.16µM
NC(=O)c1ncc(C(F)(F)F)cc1Oc1cccc(C(F)(F)F)c1,-,-,-
O=C(O)c1ccc(CSc2nc3ccc(NC(=O)c4ccccc4C(=O)O)cc3s2)cc1,.,.,-
Cc1cc(O)ccc1N/C=C(\C#N)c1nc2ccccc2o1,-,?,-
CC(=O)c1cc(-c2ccccc2)n(CCC(=O)NC2CCCCC2)c1C,.,-,?
CC(C)CN1CC[C@@]2(CCCN(C(=O)c3cccc(F)c3)C2)C1,.,-,-
COc1cc(/C=N/Nc2snc(SC)c2C#N)cc(OC)c1OC,-,?,?
O=C(NCCO)C(F)(F)C(F)(F)C(F)(F)OC(F)(C(=O)NCCO)C(F)(F)F (centres undefined),-,-,-
C=CCn1c(COc2ccccc2F)nnc1SCCN1C(=O)c2ccccc2C1=O,-,-,-
CC1(C)OC2CC3C4CCC5=CC(=O)C=C[C@@]5(C)[C@]4(F)C(O)C[C@@]3(C)[C@]2(C(=O)CO)O1 (some centres undefined),.,-,-
SMILES,IMPase inh,HPGD inh,ALDH1A1 inh
Cc1cc(C)n(C(=O)CCNC(=O)c2ccccc2Br)n1,-,7.9µM,-
O=C(N/N=C/c1ccc(-c2ccccc2[N+](=O)[O-])o1)c1cncc(Br)c1,-,-,-
Cc1cc(NC(=O)CN2CC3CC(C2)c2cccc(=O)n2C3)nc2c1c(=O)oc1ccccc12 (centres undefined),-,-,28.2µM
Fc1c(F)c(F)c(CSc2nc3ccccc3[nH]2)c(F)c1F,-,-,-
COc1ccc(OC)c(CN2CCN(C(=O)c3cccs3)CC2)c1,-,-,-
CN(C)C(=O)CSc1nnc([C@H](Cc2c[nH]c3ccccc23)NC(=O)OC(C)(C)C)o1,-,-,-
Oc1c(N=NC(=S)Nc2ccccc2F)c2ccccc2n1Cc1ccccc1,.,.,20µM
Cn1nnc2cc(C(=O)N3CCN(c4ccccc4)CC3)ccc21,-,-,-
COc1ccc(-c2n[nH]c(=S)n2-c2ccc3c(c2)OCCO3)cc1,.,25µM,-
Cc1ccc(OCC(=O)Nc2ccc3c(c2)OCCO3)cc1C,.,.,-
COc1ccccc1NC(=S)NCc1cccnc1,.,-,-
N#CSCC(=O)c1cccc2ccccc12,.,?,1.6µM
CCOC(=O)c1c(NC(=O)c2cc(C)on2)c2cc([N+](=O)[O-])ccc2n1C,.,.,-
Cc1ccc(S(=O)(=O)NCCC(=O)Nc2ccc(C)cc2C(=O)c2ccccc2)cc1,-,-,?
O=C(NC(c1ccccc1)c1ccccc1)C1CCCO1 (centres undefined),.,.,-
CCc1ccc(C(=O)CSC2=C(C#N)C(c3ccco3)C(C(C)=O)=C(C)N2)cc1 (centres undefined),-,?,?
CN(C)S(=O)(=O)c1ccc(S(=O)(=O)Nc2ccc3c(c2)oc2ccccc23)cc1,-,-,13µM
Nc1ncnc2c1cnn2-c1ccccc1,-,-,?
COC(=O)c1ccc(NC(=O)c2ccccc2N(C)S(=O)(=O)c2ccccc2)cc1,-,-,?
O=C(CSc1nc(-c2ccco2)cc(C(F)(F)F)n1)NC1CCCC1,-,14.1µM,?

# Compound activity deposited in PubChem BioAssay by National Center for Advancing Translational Sciences (NCATS).
